The values below come from ChEMBL document CHEMBL1961873, “Compounds: GSK PKIS; Assays: Nanosyn kinase panel” (2012).

SMILES strings stand for the structures.

Assay [1] concerns the target T1, Serine/threonine-protein kinase TBK1 (Homo sapiens) (UniProt Q9UHD2).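 Also: values are mean inhibition of TBK1, screened as part of the GSK published kinase inhibitor set.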
T1 sequence (whole entry): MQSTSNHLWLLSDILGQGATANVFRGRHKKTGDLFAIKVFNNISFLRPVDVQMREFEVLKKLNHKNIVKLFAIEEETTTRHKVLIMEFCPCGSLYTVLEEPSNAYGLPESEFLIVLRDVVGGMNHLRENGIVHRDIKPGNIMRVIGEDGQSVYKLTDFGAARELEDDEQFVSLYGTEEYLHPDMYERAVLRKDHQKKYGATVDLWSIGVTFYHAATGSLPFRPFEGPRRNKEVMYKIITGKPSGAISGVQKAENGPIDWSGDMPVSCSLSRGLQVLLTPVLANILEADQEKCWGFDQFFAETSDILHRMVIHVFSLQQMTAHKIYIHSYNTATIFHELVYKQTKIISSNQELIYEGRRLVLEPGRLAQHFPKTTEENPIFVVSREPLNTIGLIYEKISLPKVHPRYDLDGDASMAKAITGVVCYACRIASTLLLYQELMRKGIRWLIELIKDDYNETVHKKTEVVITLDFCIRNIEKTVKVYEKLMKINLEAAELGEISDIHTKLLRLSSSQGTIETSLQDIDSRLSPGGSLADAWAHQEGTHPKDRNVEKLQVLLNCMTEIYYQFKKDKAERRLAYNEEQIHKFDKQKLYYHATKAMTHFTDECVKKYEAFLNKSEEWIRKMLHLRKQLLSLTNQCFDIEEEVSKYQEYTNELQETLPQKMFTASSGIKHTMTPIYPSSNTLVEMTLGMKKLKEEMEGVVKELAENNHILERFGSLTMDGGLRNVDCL
The settings on record: at 1 µM.

Assay [2] concerns the target T2, Testis-specific serine/threonine-protein kinase 1 (Homo sapiens) (UniProt Q9BXA7).
T2 sequence (whole entry): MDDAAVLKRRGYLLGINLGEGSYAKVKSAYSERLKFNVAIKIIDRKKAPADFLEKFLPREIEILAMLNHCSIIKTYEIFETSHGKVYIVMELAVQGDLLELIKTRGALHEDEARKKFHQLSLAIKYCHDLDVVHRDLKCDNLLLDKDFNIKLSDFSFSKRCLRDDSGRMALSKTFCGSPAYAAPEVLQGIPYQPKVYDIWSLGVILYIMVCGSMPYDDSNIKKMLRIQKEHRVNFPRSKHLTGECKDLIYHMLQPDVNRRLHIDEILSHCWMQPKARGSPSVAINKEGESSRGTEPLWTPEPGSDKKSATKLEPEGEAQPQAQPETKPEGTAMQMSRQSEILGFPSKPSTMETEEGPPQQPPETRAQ
As to conditions: at 0.1 µM.

In assay [3] the target is T2, Testis-specific serine/threonine-protein kinase 1 (Homo sapiens). As to conditions: at 1 µM.
Assay [4] addresses T3, Testis-specific serine/threonine-protein kinase 2 (Homo sapiens) (UniProt Q96PF2).
T3 sequence (whole entry): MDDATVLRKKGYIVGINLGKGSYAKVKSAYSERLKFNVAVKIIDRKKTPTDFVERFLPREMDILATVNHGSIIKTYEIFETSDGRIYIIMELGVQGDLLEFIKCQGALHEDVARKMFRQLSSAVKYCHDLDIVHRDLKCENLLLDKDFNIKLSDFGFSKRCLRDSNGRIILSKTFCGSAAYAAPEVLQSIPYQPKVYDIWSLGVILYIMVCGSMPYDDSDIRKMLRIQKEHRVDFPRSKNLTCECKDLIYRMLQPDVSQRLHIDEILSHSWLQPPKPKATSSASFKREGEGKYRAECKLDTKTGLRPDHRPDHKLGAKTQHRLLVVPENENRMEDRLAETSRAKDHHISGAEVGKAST
As to conditions: at 0.1 µM.

Assay [5] deals with T3, Testis-specific serine/threonine-protein kinase 2 (Homo sapiens). The settings on record: at 1 µM.
The target in assay [6] is Casein kinase I isoform alpha (Homo sapiens) (UniProt P48729). The settings on record: at 0.1 µM.
Sequence of Casein kinase I isoform alpha (Homo sapiens) (P48729 2-337 limits assumed): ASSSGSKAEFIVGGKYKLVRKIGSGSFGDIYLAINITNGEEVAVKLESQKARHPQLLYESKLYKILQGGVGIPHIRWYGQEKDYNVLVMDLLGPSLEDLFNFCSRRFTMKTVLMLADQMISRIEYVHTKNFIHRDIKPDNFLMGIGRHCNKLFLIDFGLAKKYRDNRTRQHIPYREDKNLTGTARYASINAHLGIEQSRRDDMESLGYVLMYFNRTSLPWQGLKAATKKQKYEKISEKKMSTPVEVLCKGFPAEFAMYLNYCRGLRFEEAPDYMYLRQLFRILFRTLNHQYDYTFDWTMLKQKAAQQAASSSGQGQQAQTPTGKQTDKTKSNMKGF
Assay [7] has the same target. The settings on record: at 1 µM.
In assay [8] the target is Casein kinase I isoform gamma-1 (Homo sapiens) (UniProt Q9HCP0). As to conditions: at 0.1 µM.
Sequence of Casein kinase I isoform gamma-1 (Homo sapiens) (Q9HCP0 whole entry, looked up, canonical isoform): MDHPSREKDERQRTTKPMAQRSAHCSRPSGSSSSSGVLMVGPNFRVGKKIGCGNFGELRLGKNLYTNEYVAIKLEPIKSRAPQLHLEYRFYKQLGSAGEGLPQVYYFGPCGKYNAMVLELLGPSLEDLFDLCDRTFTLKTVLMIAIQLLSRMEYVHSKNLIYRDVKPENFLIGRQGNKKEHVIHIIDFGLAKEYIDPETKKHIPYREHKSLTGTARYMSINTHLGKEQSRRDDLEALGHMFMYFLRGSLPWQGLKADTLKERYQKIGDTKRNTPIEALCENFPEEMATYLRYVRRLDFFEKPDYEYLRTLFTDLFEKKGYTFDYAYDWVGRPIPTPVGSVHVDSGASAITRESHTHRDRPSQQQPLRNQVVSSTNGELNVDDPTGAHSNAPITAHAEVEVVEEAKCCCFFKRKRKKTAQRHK
Assay [9] shares this target. As to conditions: at 1 µM.
The target of assay [10] is Casein kinase I isoform gamma-2 (Homo sapiens) (UniProt P78368). As to conditions: at 0.1 µM.
Sequence of Casein kinase I isoform gamma-2 (Homo sapiens) (P78368 whole entry, looked up, canonical isoform): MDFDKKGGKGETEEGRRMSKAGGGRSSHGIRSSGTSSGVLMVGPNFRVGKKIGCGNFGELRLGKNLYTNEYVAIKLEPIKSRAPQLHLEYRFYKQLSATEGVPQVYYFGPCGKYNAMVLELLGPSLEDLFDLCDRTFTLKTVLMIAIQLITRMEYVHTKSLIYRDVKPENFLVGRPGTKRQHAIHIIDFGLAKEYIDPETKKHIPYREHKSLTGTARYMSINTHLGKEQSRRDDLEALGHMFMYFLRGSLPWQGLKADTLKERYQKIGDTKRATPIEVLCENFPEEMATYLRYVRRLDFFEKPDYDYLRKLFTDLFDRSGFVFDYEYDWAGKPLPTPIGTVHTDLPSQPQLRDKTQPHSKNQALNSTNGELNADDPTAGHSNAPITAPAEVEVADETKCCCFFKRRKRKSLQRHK
For assay [11] the target is unchanged. The settings on record: at 1 µM.
The target of assay [12] is Casein kinase I isoform gamma-3 (Homo sapiens) (UniProt Q9Y6M4). The settings on record: at 0.1 µM.
Sequence of Casein kinase I isoform gamma-3 (Homo sapiens) (Q9Y6M4 whole entry, looked up, canonical isoform): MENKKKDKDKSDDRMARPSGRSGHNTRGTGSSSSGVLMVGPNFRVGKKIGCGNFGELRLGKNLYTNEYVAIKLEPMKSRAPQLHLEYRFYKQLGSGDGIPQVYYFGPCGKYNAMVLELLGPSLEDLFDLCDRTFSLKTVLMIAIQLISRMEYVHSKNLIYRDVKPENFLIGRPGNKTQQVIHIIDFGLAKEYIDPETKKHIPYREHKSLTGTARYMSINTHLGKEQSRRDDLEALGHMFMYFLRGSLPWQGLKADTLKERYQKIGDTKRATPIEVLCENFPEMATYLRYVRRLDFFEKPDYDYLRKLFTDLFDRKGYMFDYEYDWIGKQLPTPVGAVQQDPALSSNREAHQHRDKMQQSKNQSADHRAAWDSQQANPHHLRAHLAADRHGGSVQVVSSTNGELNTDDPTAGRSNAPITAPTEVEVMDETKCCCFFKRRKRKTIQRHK
Assay [13] has the same target. As to conditions: at 1 µM.
Assay [14] has as its target Cyclin-dependent kinase 1 (Homo sapiens) (UniProt P06493). The settings on record: at 0.1 µM.
Assay [15] shares this target. As to conditions: at 1 µM.
Assay [16] concerns the target Cyclin-dependent kinase 2 (Homo sapiens) (UniProt P24941). As to conditions: at 0.1 µM.
The target is the same in assay [17]. The settings on record: at 1 µM.
Assay [18] shares this target. The settings on record: at 0.1 µM. This is another data set of the same source.
For assay [19] the target is unchanged. The settings on record: at 1 µM. The source holds these as a separate data set.
Assay [20] addresses CDK3/Cyclin E (Homo sapiens) (UniProt P24864+Q00526). As to conditions: at 0.1 µM.

Sequence of CDK3/Cyclin E (Homo sapiens) (P24864 whole entry, looked up): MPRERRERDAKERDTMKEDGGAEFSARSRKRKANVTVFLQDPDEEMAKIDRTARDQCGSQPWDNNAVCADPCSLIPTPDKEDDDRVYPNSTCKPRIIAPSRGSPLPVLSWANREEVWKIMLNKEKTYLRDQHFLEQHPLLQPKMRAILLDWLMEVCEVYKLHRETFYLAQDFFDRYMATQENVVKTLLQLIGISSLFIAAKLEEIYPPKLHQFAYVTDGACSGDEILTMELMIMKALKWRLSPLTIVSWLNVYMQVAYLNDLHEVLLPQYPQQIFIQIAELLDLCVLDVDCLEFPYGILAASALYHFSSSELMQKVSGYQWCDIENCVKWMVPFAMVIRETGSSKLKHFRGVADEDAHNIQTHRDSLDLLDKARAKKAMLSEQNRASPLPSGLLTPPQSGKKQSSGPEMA
Sequence of CDK3/Cyclin E (Homo sapiens) (Q00526 whole entry, looked up): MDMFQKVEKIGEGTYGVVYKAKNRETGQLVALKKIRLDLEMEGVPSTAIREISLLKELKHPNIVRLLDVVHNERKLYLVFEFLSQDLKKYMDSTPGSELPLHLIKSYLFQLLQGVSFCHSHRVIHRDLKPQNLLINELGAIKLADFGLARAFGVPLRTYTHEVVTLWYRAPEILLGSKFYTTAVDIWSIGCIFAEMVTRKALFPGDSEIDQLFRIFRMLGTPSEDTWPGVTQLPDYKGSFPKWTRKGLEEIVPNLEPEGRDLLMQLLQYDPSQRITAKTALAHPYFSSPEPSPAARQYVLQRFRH
Sequence of Cyclin-dependent kinase 1 (Homo sapiens) (P06493 whole entry, looked up): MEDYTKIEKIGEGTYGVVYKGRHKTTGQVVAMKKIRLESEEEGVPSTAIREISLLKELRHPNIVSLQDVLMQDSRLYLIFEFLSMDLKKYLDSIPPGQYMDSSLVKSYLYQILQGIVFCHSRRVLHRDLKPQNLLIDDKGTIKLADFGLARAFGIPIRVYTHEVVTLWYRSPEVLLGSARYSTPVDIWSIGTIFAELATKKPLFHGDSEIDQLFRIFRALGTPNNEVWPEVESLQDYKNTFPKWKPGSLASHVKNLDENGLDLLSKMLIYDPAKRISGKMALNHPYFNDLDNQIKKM

As for `NS(=O)(=O)c1cccc(-c2ccc3c(NC(=O)C4CC4)n[nH]c3c2)c1`, the inhibition in assay [1] is 0.44%; in assay [2] it was -0.2%; in [3], -0.47%; in assay [4], -0.61%; in [5] it was -0.16%; in assay [6], 4.11%. Further, the inhibition is 4.53% in assay [7]; -0.89% in [8]; 0.05% in assay [9]; -0.75% in assay [10]; -1.38% in assay [11]; -0.89% in assay [12]. Besides, the inhibition in [13] is 2.47%; in [14], 0.37%; in assay [15] it was 1.15%; in assay [16], 0.27%; in assay [17] it was -6.96%; in assay [18], 0.15%. Besides, the values for the inhibition in assay [19] and in assay [20] were 3.36% and 0.71%, respectively.

For `NS(=O)(=O)c1ccc(N/N=C2\C(=O)Nc3ccc(C(=O)NCCc4c[nH]cn4)cc32)cc1`, the inhibition came out at 26.8% in [1]; 6.64% in assay [2]; 11.2% in assay [3]; 3.37% in assay [4]; 1.67% in [5]; 9.71% in assay [6]. Also, the inhibition in assay [7] was 8.41%; in [8] it was 4.44%; in assay [9], 9.85%; in assay [10] it was 3.01%; in [11], 9.23%; in assay [12], 5.54%. Further, the inhibition came to 16.4% in assay [13], 30.1% in assay [14], 76.1% in assay [15] and 26.9% in [20].

Regarding `CS(=O)(=O)CCNCc1ccc(-c2ccc3ncnc(Nc4ccc(OCc5cccc(F)c5)c(C(F)(F)F)c4)c3c2)o1`, the inhibition amounted to 4.04% in assay [1]; 4.81% in [2]; 5.61% in assay [3]; 2.88% in [4]; 3.87% in assay [5]; 1.94% in [6]. For the same compound, the inhibition worked out at 2.33% in [7]; 3.11% in [8]; 4.58% in [9]; 2.69% in assay [10]; 3.77% in [11]; 2.34% in assay [12]. For the same compound, the inhibition in assay [13] was 1.71%; in [14], -0.13%; in assay [15] it was 2%; in [16], 5.89%; in [17] it was -0.79%; in assay [18], 1.93%. The inhibition in assay [19] was 3.21%; in [20], 2.34%.

For the compound `c1cnn2ncc(-c3ccnc(Nc4ccc5c(c4)OCCO5)n3)c2c1`, the inhibition in [1] stood at 23.9%; in [2] it was 4.39%; in assay [3] it was 18.1%; in assay [4], 2.63%; in assay [5] it was 4.19%; in [6] it was 9.95%. In addition, the inhibition in assay [7] came to 44.9%; in assay [8] it was 4.47%; in assay [9] it was 22.1%; in [10], 7.95%; in assay [11], 46.9%; in assay [12], 6.57%. Besides, the inhibition in assay [13] stood at 38%; in assay [14], 71.3%; in [15], 92.9%; in assay [16], 65.5%; in [17] it was 86.1%; in [18], 73.6%. In addition, in assay [20], the inhibition amounted to 36.9%.

As for `COc1cc2ncn(-c3cc(O[C@@H](C)c4ccccc4Cl)c(C(N)=O)s3)c2cc1OC`, the inhibition is 27% in assay [1]; 3.02% in assay [2]; 5.73% in assay [3]; 1.37% in assay [4]; 1.24% in assay [5]; 4.77% in [6]. Besides, the inhibition came to 4.44% in assay [7]; 4.61% in assay [8]; 5.05% in assay [9]; 4.07% in [10]; 5.19% in assay [11]; 3.46% in [12]. Further, the inhibition in [13] was 3.53%; in assay [14], -0.28%; in assay [15] it was 2.69%; in assay [20] it was -0.85%.

`O=C1NC(=O)C(c2cccc(Cl)c2)=C1Nc1ccc(O)c(Cl)c1`: the inhibition was 23.9% in assay [1]; 1.11% in assay [2]; 1.63% in assay [3]; -0.57% in assay [4]; 0.16% in assay [5]; 1.72% in [6]. Further, the inhibition in assay [7] was 9.44%; in assay [8], 0.2%; in [9] it was 1.3%; in assay [10] it was 0.09%; in assay [11] it was 0.54%; in [12], 1.06%. For the same compound, the inhibition in assay [13] stood at 0.9%; in assay [14] it was 0.73%; in [15], 7.55%; in assay [16] it was 1.84%; in [17], 6.86%; in assay [18], 2.79%. In addition, the values for the inhibition in [19] and in assay [20] were 10.6% and 3.01%, respectively.

On to `COC(=O)Nc1nc2cc(Oc3ccc(NC(=O)Nc4cccc(C(=O)O)c4)cc3)ccc2[nH]1`, for which the inhibition was 2.42% in [1]; 0.41% in assay [2]; 0.96% in [3]; 0.4% in [4]; 0.93% in assay [5]; 2.25% in assay [6]. Besides, the inhibition is 0.72% in assay [7]; -2.42% in assay [8]; -2.13% in [9]; -2.21% in assay [10]; -2.28% in assay [11]; -2.29% in [12]. In addition, the inhibition is -0.39% in assay [13]; -2.2% in assay [14]; 0.34% in assay [15]; -1.03% in assay [16]; 4.44% in assay [17]; 1.71% in assay [18]. Also, the inhibition in assay [19] is 1.67%; in assay [20] it was 1.76%.

The inhibition is the change of the read-out against control, counted positive when it falls.
